# Results filed as inconclusive are left out. Activity calls are given as the source filed them. Calls come from the whole dose curve; as a rule, active = well fitted inhibition curve with a large enough effect; inconclusive = small, poorly fitted or top-dose-only effect; inactive = no such curve, though single readings can be large or run the other way.
# Target: Peripheral myelin protein 22 (Rattus norvegicus) (UniProt P25094)
# Test: Cell-based HiBiT reporter assay to measure PMP22 protein expression in S16 Pmp22-HiBiT cells
# Conditions: S16 Schwann Pmp22-HiBiT, NanoGlo luminescence, 48 h; series mostly up to 27.9 µM
# Text: Assay Provider: Jim Inglese Ph.D. National Center for Advancing Translational Science, National Institutes of Health, Rockville, MD CMT is a heterogeneous group of neurological disorders that affect approximately 1 in 2,500 people. In particular, the most common form of CMT, CMT1A is genetically linked to the duplication of the PMP22 gene which leads to Schwann cell overexpression, thus manifesting itself as a typical case of dose-sensitive diseases. To identify small molecule compounds that can mediate the expression of PMP22 we developed a phenotypic assay screening strategy by utilizing genome editing techniques to construct Schwann cell lines containing novel reporter technology to monitor the transcriptional or translational regulation of PMP22. For high sensitivity we use a bioluminescent reporter system embedded in the 3' UTR of the PMP22 gene (S16(c9) Pmp22-F2sN) to identify compounds that inhibit gene expression. […] We can further discriminate the effect of all transcriptionally active molecules on PMP22 translation or stability with an assay that incorporates a short NLuc peptide (HiBiT) at the C-terminus of expressed PMP22 (S16(f8) PMP22-HiBiT) allowing alpha complementation and luminescence detection of membrane-associated PMP22 protein. These assays were screened against the NCATS Sytravon Library Collection. Miniaturization of these assays to 1536-well plate format for quantitative high throughput screening (qHTS) yielded rich data sets immediately from the qHTS assay (S16(c9) Pmp22-F2sN), when compared with data from a cell viability assay (Cell TiterGlo) to identify compounds that decreased the output signals through cellular toxicity to streamline the selection process of actives for subsequent characterization using the HiBiT assay (S16(f8) PMP22-HiBiT).
# Cell-based HiBiT reporter assay in S16 Pmp22-HiBiT cells PROTOCOL TABLE (format as described by Inglese J, Shamu CE and Guy RK. 2007) SEQUENCE No. (e.g., 1, 2, 3, etc.); PARAMETER (e.g., Cells, Incubation, Reagent, etc.); VALUE and DESCRIPTION. 1. Cells. Add 1,500 cells in 5 uL in growth media (DMEM High Glucose, No Phenol Red media + 10% heat-inactivated FBS + 1% Pen/Strep supplemented media) per well into Greiner 1536-well white/solid bottom high base, TC-treated plates. 2. Compounds. Library compounds and controls added at 23nL per well, transferred by Pin Tool. 3. Incubation. Incubate plates at 37C, 5% CO2, 95% RH for 48 h. 4. Media removal. Invert and centrifuge plates. 5. Reagent. Add 3uL NanoGlo HiBiT Lytic Detection Reagent per well of Greiner 1536-well plates. 6. Incubation. Incubate plates at room temperature for 15 min., protect from light. 7. Detector. NLuc luminescence measured using CCD-based camera (Viewlux). NOTES (numbers refer to Sequence numbers above; values are from representative experiments) 7. Luminescence Read: Clear filter; Exposure = 10 sec, Gain = High, Speed = Slow, Binning = 2X REFERENCES: 1. Inglese J, Shamu CE and Guy RK, Reporting data from high throughput screening of small molecule libraries, Nature Chemical Biology, 2007, 3(8): 438-441. doi.org/10.1038/nchembio0807-438 2. Yasgar A, Shinn P, Jadhav A, Auld DS, Michael S, Zheng W, Austin CP, Inglese J and Simeonov A, Compound Management for Quantitative High-Throughput Screening. J. Assoc. Lab. Auto., 2008, 13: 79-89. doi: 10.1016/j.jala.2007.12.004
# Chain of Peripheral myelin protein 22 (Rattus norvegicus) (P25094 whole entry, looked up): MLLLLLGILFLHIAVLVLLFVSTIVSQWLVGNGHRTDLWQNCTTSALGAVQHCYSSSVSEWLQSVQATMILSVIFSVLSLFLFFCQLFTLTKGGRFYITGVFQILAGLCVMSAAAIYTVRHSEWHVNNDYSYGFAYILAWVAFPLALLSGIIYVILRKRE
row,SMILES,Potency
1,COc1ccc(Br)cc1CC1C(=O)Nc2ccccc21 (centres undefined),9.12 µM (active)
2,Cc1ccc(C)c(NC(=O)Cn2c(=O)n(Cc3ccc4c(c3)OCO4)c(=O)c3ccc(C(=O)NC4CCCCC4)cc32)c1,inactive
3,Cc1cccc(Nc2c3c(nc4nncn24)CCC3)c1C,inactive
4,CCc1nnc(NC(=O)c2nc(S(C)(=O)=O)ncc2Cl)s1,10.2 µM (active)
5,Cc1ccc(CN2C(=O)C(O)(c3c(C)[nH]c4ccccc34)c3ccccc32)cc1 (centres undefined),inactive
6,CCCCS(=O)(=O)c1nc(-c2ccc(Br)cc2)cc(-c2ccccc2)c1C#N,inactive
7,COc1ccccc1Nc1c2c(nc3ccc(NC(=O)/C=C/c4cccc(OC)c4OC)cc13)CCCC2,5.13 µM (active)
8,Cc1cccc(CS(=O)(=O)c2ncc(Cl)c(C(=O)Nc3nc4ccc(F)cc4s3)n2)c1,3.63 µM (active)
9,COc1ccc(Nc2nc3c(S(=O)(=O)c4ccccc4)nnn3c3ccc(Cl)cc23)cc1,inactive
10,COC(=O)CS(=O)(=O)c1nc2ccccc2nc1N1CCCCC1,14.5 µM (active)
11,Cc1c(Cl)cccc1NC(=O)c1oc2ccc(S(=O)(=O)N3CCC4(CC3)OCCO4)cc2c1C,inactive
12,COCCCNC(=O)c1ccc(-n2c(-c3ccccc3)cc3c2CCC(C)C3)cc1 (centres undefined),5.75 µM (active)
13,CCCn1c(=N)c(C(=O)NC(C)c2ccccc2)cc2c(=O)n3ccccc3nc21 (centres undefined),inactive
14,O=C(Cn1c(-c2cccs2)cc2ccccc21)NCCCN1CCN(c2ccc(F)cc2)CC1,6.45 µM (active)
15,Cc1ccc(NC(=O)c2nc(S(=O)(=O)Cc3cccc(C)c3)ncc2Cl)cc1,4.57 µM (active)
16,Cn1c(=O)oc2cc(S(=O)(=O)N3CCCC(C(=O)N4CCN(c5ccc(Cl)cc5)CC4)C3)ccc21 (centres undefined),4.07 µM (active)
17,Cc1cccc(-n2c(=O)c3c(c4cc(C)ccc4n3C)n(CC(=O)NCCC3=CCCCC3)c2=O)c1,inactive
18,COc1ccccc1Nc1nn2c(=O)c3ccc(C(=O)Nc4ccc(F)cc4)cc3nc2s1,9.12 µM (active)
19,CCN(CC)CCNC(=O)c1cc(-c2ccc(Br)s2)nc2ccccc12,inactive
20,COc1ccccc1-c1cc(C(F)(F)F)nc(S(=O)(=O)CCCC(=O)Nc2ccccc2F)n1,10.2 µM (active)

row,SMILES,Potency
1,Cc1ccc(C(=O)Nc2ccc(S(=O)(=O)N3CCC(c4nc5ccccc5s4)CC3)cc2)cc1,inactive
2,COC(=O)c1ccccc1NC(=O)c1nc(S(=O)(=O)Cc2cccc(C)c2)ncc1Cl,6.45 µM (active)
3,Cc1ccc(C)c(NC(=O)Cn2c(=O)n(Cc3ccccc3)c(=O)c3oc4ccccc4c32)c1,14.5 µM (active)
4,Cc1cc(C)c(NC(=O)Cn2c(=O)n(Cc3ccco3)c(=O)c3ccc(C(=O)NC4CCCC4)cc32)c(C)c1,inactive
5,COc1ccccc1-c1cc(C(F)(F)F)nc(S(=O)(=O)CCCC(=O)Nc2ccc(F)cc2F)n1,5.13 µM (active)
6,Cc1cccc(N2CCN(C(=O)C3CCCN(S(=O)(=O)c4ccc5c(c4)oc(=O)n5C)C3)CC2)c1C (centres undefined),inactive
7,O=C(Cn1c(-c2cccs2)cc2cc(F)ccc21)NCCCN1CCN(c2ccccc2F)CC1,12.9 µM (active)
8,CCc1ccc(NC(=O)Cn2c(=O)n(-c3ccc(OC)cc3)c(=O)c3ccc(C(=O)NCc4ccc(C)cc4)cc32)cc1,inactive
9,CC(=O)N1CCc2c(sc(NC(=O)CSc3ccccc3)c2-c2nc3ccccc3s2)C1,16.2 µM (active)
10,CCS(=O)(=O)c1ncc(Cl)c(C(=O)Nc2c(C(=O)c3ccc(C)cc3)oc3ccccc23)n1,inactive
11,Cc1ccc(S(=O)(=O)c2nnn3c2nc(NC2CCCCCC2)c2sccc23)cc1C,14.5 µM (active)
12,COc1ccc(NC(=O)c2nc(S(=O)(=O)Cc3ccc(C)cc3)ncc2Cl)cc1,10.2 µM (active)
13,CCOC(=O)c1c(NC(=O)c2nc(S(C)(=O)=O)ncc2Cl)sc(C(C)=O)c1C,3.24 µM (active)
14,CCOc1ccc(NC(=O)CSc2oc(-c3ccc(F)cc3)nc2S(=O)(=O)c2ccc(C)cc2)cc1,inactive
15,O=C(NCCCN1CCN(c2ccc(F)cc2)CC1)c1cc2c(Cl)nc3ccccc3c2s1,inactive
16,CCc1ccc(OCC(=O)Nc2cc3oc4ccccc4c3cc2OC)cc1,inactive
17,COc1ccc(NC(=O)c2oc3ccccc3c2NC(=O)Cc2ccc(F)cc2)c(OC)c1,inactive
18,Cc1ccc(C)c(N2CCN(CCCNC(=O)Cn3c(-c4cccs4)cc4ccccc43)CC2)c1,7.24 µM (active)
19,Cc1ccc(NC(=O)N2CCc3cc(S(=O)(=O)N4CCC(C)CC4)ccc32)cc1F,inactive
